The values that follow come from PubChem BioAssay AID2391 (Southern Research Specialized Biocontainment Screening …, 2010).

Out of some 310,000 compounds screened, about 410 (0.13%) were called active. Roughly 2% stayed inconclusive and do not appear here. The rule behind the calls is not given here. Not all results are given here. Potency and affinity values are given separately.

This test can be described thus: RSV antiviral activity via CPE protection, HEp-2 cells, primary 10 µM value included (AID 2391). Particulars: RSV-induced CPE inhibition, at 10 µM, active compounds read high.
On to `COc1ccccc1CNC(=O)c1ccc(CS(=O)Cc2cccc(Cl)c2)o1` (stereo not drawn), for which the CPE inhibition was 4.42% (inactive). On to `Cc1ccc(C2c3c(C)nn(-c4ccc([N+](=O)[O-])cc4)c3N=C3C(=O)Nc4ccccc4N32)cc1` (stereo not drawn), for which the CPE inhibition was 3.63% (inactive). The figure for `Cc1nn(-c2ccc([N+](=O)[O-])cc2)c2c1C(c1ccc(OC(F)F)cc1)N1C(=N2)C(=O)Nc2ccccc21` (stereo not drawn) is 6.37% (inactive); for `O=C(c1ccc(F)cc1)C1CCN(C(=S)Nc2ccccc2Cl)CC1` it is 2.44% (inactive); for `Cc1nn(Cc2ccc(Cl)cc2)c(C)c1NC(=O)c1cc(C(C)C)on1` it is 7.7% (inactive). As to `Cc1cc(C(=O)Nc2c(C)nn(Cc3c(Cl)cccc3Cl)c2C)no1`, the CPE inhibition was -0.07% (inactive). As for `Cc1cc(C)n2nc(C(=O)N/N=C/c3c4ccccc4cc4ccccc34)nc2n1`, the CPE inhibition is 3.03% (inactive). Consider `CCCCN(CC)Cc1c(C)[nH]c2c(ccc3ccccc32)c1=O`, for which the CPE inhibition was 0.96% (inactive).

Turning to `COc1ccc(S(=O)(=O)NCc2ccco2)cc1NC(=O)c1ccccc1`, the CPE inhibition was 3.54% (inactive). With `COc1ccc(S(=O)(=O)NCc2ccco2)cc1N(C)S(=O)(=O)c1ccccc1`, the CPE inhibition was 2.02% (inactive). `Cc1nn2c(-c3ccccc3)nnc2c2ccccc12`: the CPE inhibition was -0.87% (inactive). Regarding `Cc1ccccc1-c1nnc2c3ccccc3c(C)nn12`, the CPE inhibition was -1.91% (inactive). Regarding `COc1ccc(S(N)(=O)=O)cc1-c1nnc2c3ccccc3c(C)nn12`, the CPE inhibition was 6.57% (inactive).

As to `COc1ccc(-c2nnc3c4ccccc4c(C)nn23)cc1`, the CPE inhibition was 4.75% (inactive). Consider `Cc1ccc(N2C(=O)c3ccc(N)cc3C2=O)cc1`, for which the CPE inhibition was 1% (inactive).

Turning to `COc1cc(SC)ccc1C(=O)Nc1ccc2c(c1)OCCO2`, the CPE inhibition is 49.8% (inactive). The figure for `CC(=O)Nc1ccc(OCC(O)Cn2nc(C)nc2C)cc1` (stereo not drawn) is -1.49% (inactive); for `COc1ccc(CN(C(=O)c2oc3cc(C)c(C)cc3c2C)C2CCS(=O)(=O)C2)cc1OC` (stereo not drawn) it is 5.1% (inactive). With `Cc1ccc(Cl)cc1NS(=O)(=O)c1ccc2oc(=O)ccc2c1`, the CPE inhibition is 15.7% (inactive). For the molecule `O=C(COC(=O)c1ccc(OC(F)F)cc1)NC(=O)NC1CCCC1`, the CPE inhibition is 2.84% (inactive). For the molecule `CC(=O)Nc1ccc(NC(=O)CCn2nnc3ccccc32)cc1`, the CPE inhibition is -1.57% (inactive). On to `C=CCNC(=O)COC(=O)c1cc(S(=O)(=O)N2CCCCC2)ccc1Cl`, for which the CPE inhibition was 0.67% (inactive). On to `COc1ccc(-c2cc(C(=O)N3CCCC3)c3ccccc3n2)cc1`, for which the CPE inhibition was 3% (inactive). Consider `COc1ccc(-c2cc(C(=O)O)c3ccccc3n2)c(OC)c1`, for which the CPE inhibition was 0.21% (inactive).

As to `O=C(O)c1cc(-c2cccs2)nc2ccc(F)cc12`, the CPE inhibition is -0.75% (inactive). With `O=C(O)c1cc(-c2ccc(-c3ccc(F)cc3)o2)nc2ccccc12`, the CPE inhibition was 7.68% (inactive). Regarding `O=S(=O)(c1ccc(C2CCCCC2)cc1)N1CCOCC1`, the CPE inhibition is 15.3% (inactive). `O=C(CO/N=C/c1ccccc1)Nc1c(F)c(F)c(F)c(F)c1F`: the CPE inhibition was 2.75% (inactive).

Regarding `COc1ccc(NC(=O)CN(C)C(=O)CCCc2nc3ccccc3s2)cc1`, the CPE inhibition was 2.07% (inactive). Regarding `Cc1cc(Cl)ccc1OCCCC(=O)N1CCN(C(=O)c2ccco2)CC1`, the CPE inhibition is 17.5% (inactive). In the case of `Cc1cc(SCC(=O)c2ccccc2)n2ncc(-c3ccccc3)c2n1`, the CPE inhibition was 4.59% (inactive). In the case of `Cc1ccc2nc(C)cc(SCC(=O)N/N=C/c3ccco3)c2c1`, the CPE inhibition is 1.6% (inactive).

For `COc1ccc(Cn2c(-c3ccccc3C)nc3c(c(=O)c4ccccc4n3C)c2=O)cc1`, the CPE inhibition was 52.8% (inactive). With `COCCn1c(-c2ccc(Cl)cc2)nc2c(c(=O)c3ccccc3n2C)c1=O`, the CPE inhibition was 8.68% (inactive).

Regarding `COc1ccc(Cn2c(-c3ccco3)nc3c(c(=O)c4ccccc4n3C)c2=O)cc1`, the CPE inhibition is 12.4% (inactive). As for `COCCn1c(-c2cccc(Br)c2)nc2c(c(=O)c3ccccc3n2C)c1=O`, the CPE inhibition was 45.9% (inactive). For `Cn1c2ccccc2c(=O)c2c(=O)n(Cc3ccco3)c(-c3ccc(C(C)(C)C)cc3)nc21`, the CPE inhibition was 6.32% (inactive). With `COc1ccc(Cn2c(-c3ccc(C)cc3)nc3c(c(=O)c4ccccc4n3C)c2=O)cc1`, the CPE inhibition is 3.47% (inactive). With `CCc1nc2sc3ccccc3c(=O)c2c(=O)n1Cc1ccco1`, the CPE inhibition is 10.5% (inactive). Turning to `CCCCCc1nc2c(c(=O)c3ccccc3n2C)c(=O)n1Cc1ccc(OC)cc1`, the CPE inhibition is 56.9% (inactive). In the case of `COc1ccc(N2CCN(CCNS(=O)(=O)c3ccc(C)cc3)CC2)cc1`, the CPE inhibition is -1.19% (inactive).

Take `CCCCOc1ccc(Cl)cc1CSc1n[nH]c(C)n1`: the CPE inhibition was -1.27% (inactive). For the molecule `CC(NC(=O)c1c(F)cccc1Cl)c1ccc(-n2ccnc2)cc1` (stereo not drawn), the CPE inhibition is 2.43% (inactive). Consider `COc1cnn(-c2ccccc2)c(=O)c1SCc1ccc(Cl)c(Cl)c1`, for which the CPE inhibition is 5.77% (inactive). As to `Fc1ccccc1NC(=S)N1CCN(C/C=C/c2ccccc2)CC1`, the CPE inhibition is 0.73% (inactive).

Regarding `Cc1ccc(C)c(S(=O)(=O)N/N=C/c2ccc(N(C)C)cc2)c1`, the CPE inhibition was -0.72% (inactive).

Consider `c1ccc2c(c1)nc1n2CN(Cc2ccc3c(c2)OCO3)CN1`, for which the CPE inhibition is 1.87% (inactive). For the molecule `Cc1csc(=O)n1CCC(=O)OCC(=O)NNC(=O)c1ccccc1`, the CPE inhibition is -2.48% (inactive). Regarding `COc1ccc(CCn2c(-c3ccccc3)nc3c(c(=O)c4ccccc4n3C)c2=O)cc1`, the CPE inhibition was 2.88% (inactive). As to `COc1ccc(CCn2c(C(C)C)nc3c(c(=O)c4ccccc4n3C)c2=O)cc1`, the CPE inhibition is 4.88% (inactive). `Cc1ccc(NC(=O)c2cn(-c3cccc(C)n3)cn2)cc1`: the CPE inhibition was 3.46% (inactive).

Turning to `CC(C)C[C@H](NC(=O)c1nc[nH]c1C(=O)N[C@@H](CC(C)C)C(=O)OC(C)(C)C)C(=O)OC(C)(C)C`, the CPE inhibition was -5.5% (inactive). With `CC(C)C[C@H](NC(=O)c1nc[nH]c1C(=O)NC1CCN(C(=O)OC(C)(C)C)CC1)C(=O)OC(C)(C)C`, the CPE inhibition is 0.16% (inactive).

Turning to `COc1ccc(Cn2cnc3c4cc(F)ccc4n(C)c3c2=O)cc1`, the CPE inhibition was 1.16% (inactive). As to `CC(C)(C)c1cc(NC(=O)c2ccco2)no1`, the CPE inhibition is 2.28% (inactive). As for `Cc1occc1C(=O)Nc1cc(C(C)(C)C)on1`, the CPE inhibition was -1.18% (inactive). In the case of `COc1ccc(N(C(=O)CNC(=O)c2ccco2)C(C(=O)NC2CCCC2)c2cccnc2)cc1` (stereo not drawn), the CPE inhibition was -0.22% (inactive).

Regarding `NC(=O)c1ccsc1NC(=O)COC(=O)C1CC2CCCC(C1)C2=O` (stereo not drawn), the CPE inhibition is 1.41% (inactive).
